# An excerpt weighted towards active compounds, which were near 7.3% of everything screened.
# Rab9 promoter act = qHTS Assay for Rab9 Promoter Activators; Huh7 Rab9 promoter-luciferase reporter, luminescence, 24 h; AID 485297, 2010; Potency, µM (series often up to 9.22 µM), without a hit: at the highest dose activation, negative = inhibition, hits mostly activators; 320,000 tested, 2.8% active; note: % of control where 0% means no effect; nearly all actives have a fitted effect of over 60% in size
#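 Steps: seed 1500 Huh7 Rab9-luc cells per well, rest 2 h at 37 °C; add compound in DMSO; incubate 24 h; add luciferase reagent, 10 min ambient; read luminescence.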
# ELG1 genotoxic = qHTS screen for small molecules that induce genotoxicity in human embryonic kidney (HEK293T) cells expressing luciferase-tagged ELG1; 330,000 tested, 1.3% active; HEK293T ELG1-luciferase reporter, luminescence, 16 h; Potency, µM (titrated, usually from 46 µM), for the others: at the top dose activity change, positive = activation, most hits filed as activators; AID 504466, 2011; note: % of control where 0% means no effect; nearly all actives have a fitted effect of over 60% in size
#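 Step 1: seed 2,000 HEK293T ELG1-luciferase cells per well. Step 2: add compound or DMSO, incubate 16 hr at 37 °C. Step 3: ONE-Glo, 30 min at room temperature, read luminescence.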
# FLuc counter = qHTS profiling assay for firefly luciferase inhibitor/activator using purifed enzyme and Km concentrations of substrates (counterscreen for miR-21 project) | Luciferin 4-monooxygenase (Photinus pyralis), P08659 | purified FLuc, Km substrates, luminescence inhibition | AID 588342, 2011 | 360,000 tested, 6.9% active | Potency, µM (titrated, usually from 57.5 µM), for the others: top-dose activity change, negative = inhibition, usual class: inhibitors;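 note: plate controls were vehicle for no effect and reference inhibitor for full effect; nearly all actives have a fitted effect of over 55% in size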
# Target sequence (P08659 whole entry, looked up): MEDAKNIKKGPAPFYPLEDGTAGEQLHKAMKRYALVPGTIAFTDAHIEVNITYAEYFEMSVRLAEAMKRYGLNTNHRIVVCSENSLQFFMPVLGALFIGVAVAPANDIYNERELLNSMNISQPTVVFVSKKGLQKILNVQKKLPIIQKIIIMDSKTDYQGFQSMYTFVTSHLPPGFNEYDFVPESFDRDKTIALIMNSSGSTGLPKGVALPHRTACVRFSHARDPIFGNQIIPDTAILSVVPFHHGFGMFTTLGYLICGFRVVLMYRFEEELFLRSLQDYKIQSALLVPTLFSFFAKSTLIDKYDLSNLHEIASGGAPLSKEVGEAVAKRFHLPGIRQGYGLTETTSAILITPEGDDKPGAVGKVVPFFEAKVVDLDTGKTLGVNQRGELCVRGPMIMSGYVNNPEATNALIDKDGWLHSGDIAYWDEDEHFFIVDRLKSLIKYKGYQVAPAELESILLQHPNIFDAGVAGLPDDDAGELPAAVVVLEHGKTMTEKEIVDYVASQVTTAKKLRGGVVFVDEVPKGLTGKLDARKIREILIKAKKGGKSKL
#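 Purified P. pyralis luciferase (10nM final) with 10uM D-luciferin and 10uM ATP (Km levels) in 50mM Tris acetate pH 7.5, 10mM Mg acetate, 0.01% Tween-20, 0.05% BSA; qHTS 6-point titration, ~60 µM downward; luminescence read.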
# p53 reactivator = qHTS assay for re-activators of p53 using a Luc reporter. H1299 p53-A138V BP100-luciferase reporter, luminescence, 24 h. Potency, µM (highest dose often 92.2 µM), inactives show at the highest dose activity change, positive = activation, hits mostly activators. 320,000 tested, 0.063% active; note: % of control where 0% means no effect; nearly all actives have a fitted effect of over 45% in size
#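 H1299 (p53-null), stable ts p53-A138V + BP100-Luc; 1000 cells/well, Opti-MEM/10% FBS; cpd 4 pt, 1:5; 24 h, 37 deg C, 5% CO2; detection reagent 10 min RT; luminescence.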
# SMN2 splice up = qHTS Assay for Enhancers of SMN2 Splice Variant Expression. HEK293 SMN2-luciferase splicing reporter, luminescence, 30-36 h. Potency, µM (highest dose often 46.1 µM), for inactives: at the highest dose activity change, positive = activation, most hits filed as activators. 210,000 tested, 2.8% active; note: % of control where 0% means no effect; nearly all actives have a fitted effect of over 55% in size
#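 qHTS luciferase splicing reporter: luminescence rises when SMN2 exon 7 is included in transfected HEK293 cells. Compound exposure lasted 30-36 h at 37C, with 4.5 mM final sodium butyrate as control, followed by a ONE-Glo read.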
# NPC1 promoter act = qHTS Assay for NPC1 Promoter Activators; Potency, µM (highest dose often 9.22 µM), without a hit: at the highest dose activation, most hits filed as activators; Huh7 NPC1 promoter luciferase reporter, 24 h; 320,000 tested, 2.4% active; note: % of control where 0% means no effect; nearly all actives have a fitted effect of over 60% in size
#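 NPC1 promoter–luciferase Huh7 cells; 24 h compound; luminescence.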
# * = called active by the depositor; ? = inconclusive; . = not tested or not shown. Calls come from the whole dose curve; as a rule, active = well fitted curve in the direction sought with a large enough effect; inconclusive = small, poorly fitted or top-dose-only effect, or another doubt; inactive = no such curve, though single readings can be large; an effect the other way counts as inactive or inconclusive. Potency is the fitted concentration of half-maximal effect.
SMILES,Rab9 promoter act,ELG1 genotoxic,FLuc counter,p53 reactivator,SMN2 splice up,NPC1 promoter act
Cc1ccc(C(=O)CC(=O)c2cc(Cl)ccc2O)cc1,19%,15µM*,17µM*,?,26%,19%
CCC1C/C(=C/c2ccco2)C(=O)/C(=C/c2ccco2)C1 (centres undefined),3%,6%,-8%,?,-9%,1%
Cc1ccc(Nc2cc(C)c(O)c(C)c2)cc1,11%,?,?,-4%,.,15%
Cc1ccc(C(=O)Nc2cccc(C(=O)O)c2)cc1S(=O)(=O)N1CCCCC1,0.4µM*,?,0.34µM*,8%,11µM*,0.79µM*
COc1cc(SC)ccc1C(=O)NNC(=O)c1cc(C)oc1C,1.3µM*,?,1.9µM*,6%,.,3.2µM*
COc1cc(NC(=O)C2CCCCC2)c2ncccc2c1,16%,2%,15µM*,3%,-6%,6%
COc1cc(/C=C(\C#N)C(=O)Nc2ccc3c(c2)OCCO3)ccc1O,12%,5%,0.27µM*,19%,.,-5%
O=C(COC(=O)CC1CCCC1)Nc1cc2c(cc1Cl)C(=O)c1ccccc1C2=O,6.3µM*,15µM*,13µM*,17%,?,3.5µM*
COc1ccc(/C=N/N=C2/SCC(=O)N2Cc2ccccc2)cc1,1.3µM*,?,4.8µM*,18%,.,3.5µM*
Nc1nc(Nc2cccc(F)c2)nc2ccccc12,2.2µM*,?,5.4µM*,?,?,1.3µM*
CCc1ccc(-c2nn(CC(=O)Nc3ccccc3C)c3c2cnc2ccc(C)cc23)cc1,.,.,1%,.,.,.
O=C(CN1CCN(CC(=O)Nc2ccccc2Cl)CC1)Nc1ccc2c(c1)OCCO2,-1%,-7%,-1%,2%,-7%,-5%
CCCC(O)c1nc2ccccc2n1CCCCOc1ccc(OC)cc1 (centres undefined),.,.,-12%,.,.,.
C=CCn1c(C)cc(C2=NNC(=NC(C)(C)C)SC2)c1C,?,0.58µM*,0.34µM*,8%,-90%,?
CCn1c(=O)n(CC)c2cc(S(=O)(=O)Nc3ccccc3C)c(C)cc21,0%,?,-1%,-8%,7.9µM*,-3%
COc1ccc(CCCC(=O)N/N=C/c2cccc(OC)c2O)cc1C,-25%,?,17µM*,?,-90%,-8%
CC(=O)Nc1cccc(NC(=O)c2cccc(OCc3ccccc3)c2)c1,1%,-3%,27µM*,1%,.,8%
CCN(CC)c1ccc2cc(C=O)c(=O)oc2c1,.,.,-18%,.,-3%,.
CCNS(=O)(=O)c1ccc(NC(=O)Nc2ccc3c(c2)OCO3)cc1,9%,9%,?,1%,.,13%
Cc1cc(NC(=O)CSc2ncnc3c2cnn3-c2ccccc2)no1,-3%,-11%,-4%,-6%,-16%,-6%
CCOC(=O)c1cnc2cc(C(F)(F)F)ccc2c1N1CCN(c2cccc(Cl)c2)CC1,.,.,1%,.,23%,.
COc1cc(NC(=O)c2cc3sccc3n2C)cc(OC)c1,12%,5.8µM*,8.5µM*,?,13µM*,-1%
CCOc1ccc(CCNC(=O)Cn2ncc3c([nH]c4ccccc43)c2=O)cc1OCC,.,.,-1%,.,.,.
CC(=O)Nc1nc(-c2ccc3c(c2)CCN3S(C)(=O)=O)cs1,2.5µM*,?,21µM*,-9%,10µM*,?
